# Most compounds without a hit are left out; they make up all but 4% or so of the library.
# Mtb bLac sens – beta-lactam sensitization of Mtb H37Rv, H37Rv. M. tuberculosis H37Rv growth with meropenem, percent inhibition. inhibition, % at 25 µM. 330,000 compounds, 0.27% hits. AID 434955, 2010; call rule not given here;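 note: growth measured after seven days incubation then overnight dye step; 0% = bacteria only wells and 100% = bacteria with antibiotic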
# Mtb FBA inh – Mtb FBA enzyme inhibitors, primary screen, biochemical, fluorescence, strain H37Rv | Fructose-bisphosphate aldolase (Mycobacterium tuberculosis (strain ATCC 25618 / H37Rv)), … | inhibition, % at 1 µM | purified M. tuberculosis FBA, fluorescence read-out | 360,000 compounds, 2.3% hits; in the data active = inhibition above about 27%;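 note: 0% = vehicle and 100% = reference inhibitor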
# Target sequence (P9WQA3 whole entry, looked up): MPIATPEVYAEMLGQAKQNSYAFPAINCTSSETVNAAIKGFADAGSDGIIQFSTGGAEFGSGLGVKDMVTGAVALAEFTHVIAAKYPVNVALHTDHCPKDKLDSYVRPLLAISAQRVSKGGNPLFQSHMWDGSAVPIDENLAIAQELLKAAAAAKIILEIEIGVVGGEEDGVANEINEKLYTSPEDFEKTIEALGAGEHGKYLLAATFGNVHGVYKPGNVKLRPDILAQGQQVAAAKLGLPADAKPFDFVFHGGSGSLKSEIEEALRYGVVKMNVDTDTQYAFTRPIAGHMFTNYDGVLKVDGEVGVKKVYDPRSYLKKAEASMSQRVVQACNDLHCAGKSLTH
# GDH-TPI counter – GDH-TPI coupling enzyme inhibitors, primary screen, artefact control for M. tuberculosis FBA inhibitor project, biochemical, absorbance, full deck; GDH-TPI coupled enzyme counterscreen, NADH absorbance; inhibition, % at 4.8 µM; 360,000 compounds, 1.2% hits; AID 588335, 2011; in the data active = inhibition above about 30%;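 note: 0% = DMSO wells and 100% = wells lacking the enzyme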
# RecA splice inh – Mtb RecA intein splicing inhibitors, primary screen, biochemical, fluorescence, HTS; cell-free RecA intein splicing; Protein RecA (Mycobacterium tuberculosis (strain ATCC 25618 / H37Rv)), P9WHJ3; 290,000 compounds, 0.75% hits; inhibition, % (test concentration not listed); in the data active = inhibition above about 30%; inconclusive = no clear call, values can overlap the other calls;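 note: 0% = vehicle wells and 100% = reference inhibitor control wells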
# Mtb UGM inh – M. tuberculosis UGM enzyme inhibitors, primary screen, biochemical, fluorescence polarization, single point. purified UGM, fluorescence polarization probe displacement. inhibition, % at 10 µM. 320,000 compounds, 0.06% hits; in the data active = inhibition above about 10%, passing the limit was not always enough; inconclusive = no clear call, values can overlap the other calls
# Rv3671c protease – Rv3671c serine protease inhibitors, primary screen, biochemical, fluorescence polarization, M. tuberculosis H37Rv | 320,000 compounds, 0.048% hits | P9WHR9 | inhibition, % at 5.96 µM | AID 2606, 2010; in the data active = inhibition above about 38%;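 note: extracellular domain of Rv3671c used as enzyme; 0% = enzyme with DMSO and 100% = no enzyme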
# * hit, by the source's call; ? = inconclusive; / = no result given; + = active, no number.
SMILES,Mtb bLac sens,Mtb FBA inh,GDH-TPI counter,RecA splice inh,Mtb UGM inh,Rv3671c protease
Cc1cc(NCCCOC(C)C)n2c(nc3ccccc32)c1C#N,3.4,189.9*,4.1,-140.1,0.1,-1.6
Cc1cc2c(C)c(C)c(=O)[nH]c2cc1N,1.8,+,35.5*,-2.5,-0.9,-6.5
Cc1c(C)c2ccc(OCC(=O)Nc3ccccc3C(N)=O)cc2oc1=O,-8.1,3.0,10.8,6.1,0.2,1.7
CCc1ccc(N2CN=c3s/c(=C\c4ccccc4)c(=O)n3C2)cc1,94.0,-0.2,35.2*,0.4,-1.1,1.3
Fc1ccc(-[n+]2nc(Nc3ccccc3)sc2-c2c(Cl)cccc2Cl)cc1,69.5,-2.4,9.4,13.2,0.0,-2.7
O=C(c1ccco1)N1CCN(C(=O)c2cc3c(s2)-c2ccccc2OC3)CC1,-2.5,112.5*,15.0,-13.2,3.3,-13.4
O=C1CC(c2cccnc2)=NN1c1ccccc1,-6.3,0.0,5.7,64.4*,-0.9,-98.7
CC(=O)c1ccc(OC(=O)Oc2ccc(C(C)=O)cc2)cc1,/,0.6,31.6*,/,/,/
Cc1ccccc1Cc1c(C)nc2nc(SCC(=O)NCc3ccco3)nn2c1C,6.4,-3.2,3.2,3.4,0.6,1.9
CN(C)/C(CN1CCN(C=O)CC1)=C1\N=C(c2ccccc2)OC1=O,2.5,1.6,35.5*,4.5,0.5,-0.9
COc1ccc(-c2nc3c(s2)CN(S(C)(=O)=O)CC3)cc1OC,1.1,127.3*,2.5,0.8,0.3,/
Cc1ccccc1-c1noc(N)c1C#N,73.7,2.9,13.1,12.6,-0.8,-1.5
CC(=O)Nc1ccc(-c2ccnc3c2CC(C)(C(=O)NCc2ccc(N(C)C)cc2)O3)cc1 (stereo unspecified),/,2.7,3.6,/,/,/
C/C=C(/C)C(=O)O[C@@H]1c2c(ccc3ccc(=O)oc23)O[C@@H]1C(C)(C)OC(=O)/C(C)=C\C,-19.8,11.4,6.7,4.4,0.3,-19.1
CCOc1c(C(N)=O)c(-c2ccccc2)c2c(=O)[nH]c3ccccc3n12,0.6,112.2*,14.3,0.9,-0.2,3.3
COCCN(C(=O)COC(=O)C1CCCCC1)c1c(N)n(Cc2ccccc2)c(=O)[nH]c1=O,/,0.0,2.7,/,/,/
Cc1ccc2nc3c(cc(C(=O)NCCc4ccccc4)c(=N)n3CCCN3CCOCC3)c(=O)n2c1,7.4,122.3*,0.8,-285.1,3.1,-4.6
CN=C1SC(CC(=O)Nc2ccccc2F)C(=O)N1/N=C/c1ccc(O)c(OC)c1 (stereo unspecified),-4.1,2.9,51.6*,-0.3,-1.4,-8.9
Cc1nc(=S)c2ccccc2[nH]1,4.1,-4.7,30.6*,4.3,2.9,0.1
COc1ccccc1NC(=O)Cc1nnc(SCC(=O)Nc2nccs2)n1C,-2.4,0.2,-8.0,-2.4,1.4,2.1
CCOc1ccc(OCCC(=O)N(CC)CC(=O)Nc2ccccc2OC)cc1,/,2.2,0.7,/,/,/
CCCCCCSc1cc(-c2nc3ccc(Cl)cn3c2NCCCC)ccc1OC,-1.7,1.1,5.7,-2.6,-1.9,-2.0
CC(C)N(C(=O)[C@H]1C[C@H](CC(=O)NCC23CC4CC(CC(C4)C2)C3)C(=O)N2CCc3c([nH]c4cc(CCC(=O)N(C)C)ccc34)[C@]12C)C(C)C,/,1.2,-6.4,/,/,/
CCOc1ccc(OCCSc2ccc(S(=O)(=O)N3CCN(C)CC3)cn2)cc1,97.4,-1.6,-4.2,/,-1.4,8.4
CC(OC(=O)/C(C#N)=C/c1ccco1)C(=O)N(C)c1ccccc1 (stereo unspecified),-5.8,-5.0,32.3*,/,-0.3,-6.8
SMILES,Mtb bLac sens,Mtb FBA inh,GDH-TPI counter,RecA splice inh,Mtb UGM inh,Rv3671c protease
C=CCOc1cccc(/C=C\c2nc(O)c([N+](=O)[O-])c(=O)[nH]2)c1,7.3,-4.6,18.4,0.6,6.9,0.3
O=C(COc1ccc([N+](=O)[O-])cc1)N/N=C/c1cc([N+](=O)[O-])ccc1N1CCOCC1,7.3,-3.2,48.1*,-4.2,/,6.0
N#C/C(=C(\O)c1cc(Cl)sc1Cl)c1nc2ccccc2[nH]1,5.5,-0.2,38.9*,-7.8,-0.5,-17.5
C=CCN=C1S/C(=C\N(C)C)C(=O)N1S(=O)(=O)c1ccc(C)cc1,-0.7,-3.5,36.1*,/,1.3,1.6
Cc1ccc(Cn2c(=N)c(C(=O)NCC3CCCO3)cc3c(=O)n4cccc(C)c4nc32)cc1 (stereo unspecified),0.9,+,3.0,-2.0,0.0,-3.8
Cn1cnc([N+](=O)[O-])c1Sc1ccc(C(C)(C)C)cc1,43.4,2.6,3.9,31.3*,2.9,-3.3
COc1cc2ccccc2cc1C(=O)OCc1nc2ccsc2c(=O)[nH]1,0.1,20.2,10.9,/,-2.9,-1.4
COc1ccc(C2N(C(=O)N(C)C)CCN2S(=O)(=O)c2ccc(OC)cc2)cc1 (stereo unspecified),-6.8,-1.8,1.5,/,2.7,1.3
COc1ccc(N(CC(=O)NC2CCCC2)C(=O)CCC(=O)Nc2nc(C)cs2)cc1OC,1.7,3.4,-0.8,/,-0.4,-1.6
O=C1NC(Cc2ccccc2)c2nc3cc(Cl)ccc3c(=O)n2-c2ccccc21 (stereo unspecified),-3.5,/,/,/,-2.4,-0.7
Cn1cc(C(=O)C(=O)N2CCOCC2)c2ccccc21,-17.7,-1.9,30.9*,-0.1,1.6,6.0
CCC(CC)C(=O)N1N=C(c2ccc(NS(C)(=O)=O)cc2)CC1c1ccccc1 (stereo unspecified),5.2,+,22.8,-0.1,-1.0,-0.1
O=C(NC(=S)NC12CC3CC(CC(C3)C1)C2)c1ccc(F)cc1,6.0,3.3,-1.8,/,0.4,-0.7
Cc1c(C)c2ccc(OCC(=O)N3CCC[C@@H]3C(=O)O)c(C)c2oc1=O,-2.6,128.9*,7.6,4.1,0.1,13.9
CCc1cc(=O)oc2c3c(cc(OCC(=O)NC4CC4)c12)OC(C)(C)CC3,-6.4,+,18.6,/,0.4,10.4
Cc1ccc(Cc2c(-c3ccc(F)cc3)nc3ccc(Cl)cn23)cc1,/,1.0,-10.9,/,/,/
CCOc1ccccc1-n1c(N)c(C(N)=O)sc1=S,?,-1.9,31.5*,4.0,-0.5,3.9
O=C(CN1CCCCC1)NNC(=O)c1cccc(Br)c1,2.8,-0.2,-6.5,3.0,-2.3,2.9
COc1cc(C2NC(=O)NC(C)=C2C(=O)OC2CCCCC2)cc(Cl)c1O (stereo unspecified),-1.6,184.4*,5.4,9.2,2.0,-0.3
N=C1/C(=C\c2ccc(SCc3ccccc3)o2)C(=O)N=C2SC(CC(=O)N3CCOCC3)=NN12,0.8,-2.9,39.0*,-1.6,-0.8,-14.8
COc1ccccc1CNC(=O)COc1ccccc1C,0.1,0.2,8.4,0.9,-2.4,/
CCC1Nc2ncnc(N3CCOCC3)c2N(Cc2ccc(Cl)cc2)C1=O (stereo unspecified),-6.3,3.6,21.0,/,3.0,-3.2
CC(C)(C)c1ccc(/C=N/NC(=S)NCc2ccccc2)cc1,-5.0,-1.0,12.9,-1.0,/,-9.8
CS/C(=C\[N+](=O)[O-])Nc1ccc(Cl)cc1,82.1,2.9,11.8,41.9*,0.1,-7.4
